# From the supplement of paper PMC10849652
# Targets with a hit are over-represented here; the source holds about 7,900 in all. About 0.6% of all pairs of compound and target were hits. Values without a mark were called inactive.
# Compound: COc1cc(C(=O)O)ccc1NC(=O)[C@@H]1N[C@@H](CC(C)(C)C)[C@](C#N)(c2ccc(Cl)cc2F)[C@H]1c1cccc(Cl)c1F [idasanutlin]
# Assay: log2 fold change, soluble protein after heating vs DMSO (PISA); higher = thermal stabilisation; K562 cells, 10 uM, 30 min; active = over 0.2 and 3.5 SD of the protein, either way, in both replicates (recomputed)
# How it was run: (§1)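 K562 cells at 2×10^6 cells/mL were treated for 30 min with 10 μM compound, and aliquots were heated for 3 min over 48°C-58°C before pooling. Extraction used PBS with 0.5% NP-40 at 4°C, and soluble protein was the supernatant after 21,000xg for 90 min, measured by TMTpro 16plex LC-MS/MS with channel sums equalised. Thermal stability values, relative to control samples and from duplicates, are log2 fold changes.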
# Chain of UniProt P20226 (P20226 whole entry, looked up): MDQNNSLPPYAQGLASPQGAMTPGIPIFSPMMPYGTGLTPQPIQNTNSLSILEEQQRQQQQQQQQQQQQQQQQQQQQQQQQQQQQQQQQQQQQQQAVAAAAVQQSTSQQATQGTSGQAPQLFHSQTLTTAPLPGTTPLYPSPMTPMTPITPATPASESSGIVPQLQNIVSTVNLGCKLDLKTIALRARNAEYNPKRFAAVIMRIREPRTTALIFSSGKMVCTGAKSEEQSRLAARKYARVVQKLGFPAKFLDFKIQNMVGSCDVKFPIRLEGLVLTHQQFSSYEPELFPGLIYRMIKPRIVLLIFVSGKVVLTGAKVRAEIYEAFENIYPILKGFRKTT
# Chain of UniProt Q9BYN0 (Q9BYN0 whole entry, looked up): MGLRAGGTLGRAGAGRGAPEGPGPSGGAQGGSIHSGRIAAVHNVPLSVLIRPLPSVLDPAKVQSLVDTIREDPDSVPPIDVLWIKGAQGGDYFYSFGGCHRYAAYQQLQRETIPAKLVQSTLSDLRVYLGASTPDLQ
# Chain of UniProt P51532 (P51532 whole entry, looked up): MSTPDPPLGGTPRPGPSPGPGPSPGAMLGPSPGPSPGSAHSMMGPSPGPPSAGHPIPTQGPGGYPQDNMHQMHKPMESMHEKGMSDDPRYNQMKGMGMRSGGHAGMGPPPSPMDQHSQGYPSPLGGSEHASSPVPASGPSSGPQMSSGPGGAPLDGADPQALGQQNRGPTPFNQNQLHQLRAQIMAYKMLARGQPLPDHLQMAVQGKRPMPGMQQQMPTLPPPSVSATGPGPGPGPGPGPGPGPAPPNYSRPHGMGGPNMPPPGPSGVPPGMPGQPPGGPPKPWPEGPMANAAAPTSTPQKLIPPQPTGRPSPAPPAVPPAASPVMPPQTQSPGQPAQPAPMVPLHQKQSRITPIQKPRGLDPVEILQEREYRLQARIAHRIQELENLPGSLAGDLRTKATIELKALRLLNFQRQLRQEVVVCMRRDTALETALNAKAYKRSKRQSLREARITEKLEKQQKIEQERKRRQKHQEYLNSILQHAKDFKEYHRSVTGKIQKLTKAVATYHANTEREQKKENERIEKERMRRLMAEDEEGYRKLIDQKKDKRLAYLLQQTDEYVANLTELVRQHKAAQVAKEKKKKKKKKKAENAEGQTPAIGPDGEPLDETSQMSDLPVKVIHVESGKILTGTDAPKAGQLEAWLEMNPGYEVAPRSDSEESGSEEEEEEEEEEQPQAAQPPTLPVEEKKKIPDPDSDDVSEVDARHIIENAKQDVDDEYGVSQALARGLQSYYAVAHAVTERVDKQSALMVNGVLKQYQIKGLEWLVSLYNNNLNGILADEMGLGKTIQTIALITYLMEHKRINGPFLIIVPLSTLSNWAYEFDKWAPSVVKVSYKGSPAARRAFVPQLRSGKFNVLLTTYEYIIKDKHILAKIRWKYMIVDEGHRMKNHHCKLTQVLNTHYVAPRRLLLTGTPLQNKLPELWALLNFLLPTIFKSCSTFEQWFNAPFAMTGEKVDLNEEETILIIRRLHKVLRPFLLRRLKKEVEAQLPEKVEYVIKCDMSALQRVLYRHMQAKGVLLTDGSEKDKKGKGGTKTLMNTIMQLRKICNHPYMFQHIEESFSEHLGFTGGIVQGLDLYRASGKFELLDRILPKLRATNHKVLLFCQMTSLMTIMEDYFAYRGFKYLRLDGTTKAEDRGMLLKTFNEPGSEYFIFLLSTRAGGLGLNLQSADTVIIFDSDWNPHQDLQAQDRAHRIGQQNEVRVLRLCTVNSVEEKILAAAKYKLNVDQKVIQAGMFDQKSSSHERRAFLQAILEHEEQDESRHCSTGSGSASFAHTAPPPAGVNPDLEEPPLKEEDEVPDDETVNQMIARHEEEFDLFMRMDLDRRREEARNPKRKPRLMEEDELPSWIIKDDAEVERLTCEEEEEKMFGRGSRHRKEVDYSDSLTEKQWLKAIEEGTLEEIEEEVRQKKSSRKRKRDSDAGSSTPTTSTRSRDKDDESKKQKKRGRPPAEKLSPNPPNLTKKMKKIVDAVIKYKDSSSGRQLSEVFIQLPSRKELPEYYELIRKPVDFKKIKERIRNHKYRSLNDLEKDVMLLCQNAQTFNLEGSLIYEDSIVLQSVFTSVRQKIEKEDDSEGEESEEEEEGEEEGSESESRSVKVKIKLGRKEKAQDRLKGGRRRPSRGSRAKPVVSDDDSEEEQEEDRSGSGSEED
# Chain of UniProt Q9NXE4 (Q9NXE4 whole entry, looked up): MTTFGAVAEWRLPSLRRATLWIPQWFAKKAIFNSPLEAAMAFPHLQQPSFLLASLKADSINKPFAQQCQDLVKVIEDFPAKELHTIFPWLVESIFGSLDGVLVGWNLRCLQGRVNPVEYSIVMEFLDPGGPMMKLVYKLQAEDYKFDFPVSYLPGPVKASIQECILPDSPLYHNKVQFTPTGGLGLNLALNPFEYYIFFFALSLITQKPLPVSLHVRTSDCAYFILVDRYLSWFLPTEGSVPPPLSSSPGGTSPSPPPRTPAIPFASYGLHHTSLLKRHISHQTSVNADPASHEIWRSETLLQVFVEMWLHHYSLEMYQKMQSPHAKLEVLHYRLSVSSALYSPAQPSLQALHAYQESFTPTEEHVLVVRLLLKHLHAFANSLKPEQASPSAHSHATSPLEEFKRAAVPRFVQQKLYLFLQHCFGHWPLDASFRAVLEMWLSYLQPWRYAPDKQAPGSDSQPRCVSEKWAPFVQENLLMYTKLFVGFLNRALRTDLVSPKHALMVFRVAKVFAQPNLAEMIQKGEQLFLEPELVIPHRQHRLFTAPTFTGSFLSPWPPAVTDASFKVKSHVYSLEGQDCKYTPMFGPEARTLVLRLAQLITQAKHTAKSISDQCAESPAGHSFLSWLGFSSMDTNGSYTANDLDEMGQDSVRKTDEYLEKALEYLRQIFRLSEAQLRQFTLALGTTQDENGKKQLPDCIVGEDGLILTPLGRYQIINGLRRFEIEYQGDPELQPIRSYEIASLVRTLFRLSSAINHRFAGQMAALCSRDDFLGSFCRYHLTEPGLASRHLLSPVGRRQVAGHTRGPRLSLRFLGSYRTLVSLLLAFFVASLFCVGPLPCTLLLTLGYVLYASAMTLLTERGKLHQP
# Chain of UniProt Q5JUR7 (Q5JUR7 whole entry, looked up): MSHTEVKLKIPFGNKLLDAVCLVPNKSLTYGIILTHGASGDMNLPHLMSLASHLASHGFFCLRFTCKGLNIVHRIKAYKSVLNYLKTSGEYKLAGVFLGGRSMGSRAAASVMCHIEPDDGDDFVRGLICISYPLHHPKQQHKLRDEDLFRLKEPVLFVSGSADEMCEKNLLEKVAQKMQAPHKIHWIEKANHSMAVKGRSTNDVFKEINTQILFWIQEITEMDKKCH
# Chain of UniProt P12931 (P12931 whole entry, looked up): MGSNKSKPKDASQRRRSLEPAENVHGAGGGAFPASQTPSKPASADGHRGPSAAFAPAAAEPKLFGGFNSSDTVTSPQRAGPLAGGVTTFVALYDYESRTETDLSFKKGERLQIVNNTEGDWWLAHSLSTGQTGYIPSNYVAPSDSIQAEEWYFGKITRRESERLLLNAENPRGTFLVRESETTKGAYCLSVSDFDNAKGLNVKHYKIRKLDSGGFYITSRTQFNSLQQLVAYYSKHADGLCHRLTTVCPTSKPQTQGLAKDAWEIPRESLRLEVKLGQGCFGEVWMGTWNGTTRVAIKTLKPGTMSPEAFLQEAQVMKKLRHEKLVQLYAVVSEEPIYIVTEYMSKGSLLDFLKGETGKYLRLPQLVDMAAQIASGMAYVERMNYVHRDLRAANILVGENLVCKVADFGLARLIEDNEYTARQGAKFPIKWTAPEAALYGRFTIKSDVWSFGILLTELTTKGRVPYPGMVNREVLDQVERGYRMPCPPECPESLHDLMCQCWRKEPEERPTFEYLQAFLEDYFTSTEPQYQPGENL
# Chain of UniProt Q96BZ9 (Q96BZ9 whole entry, looked up): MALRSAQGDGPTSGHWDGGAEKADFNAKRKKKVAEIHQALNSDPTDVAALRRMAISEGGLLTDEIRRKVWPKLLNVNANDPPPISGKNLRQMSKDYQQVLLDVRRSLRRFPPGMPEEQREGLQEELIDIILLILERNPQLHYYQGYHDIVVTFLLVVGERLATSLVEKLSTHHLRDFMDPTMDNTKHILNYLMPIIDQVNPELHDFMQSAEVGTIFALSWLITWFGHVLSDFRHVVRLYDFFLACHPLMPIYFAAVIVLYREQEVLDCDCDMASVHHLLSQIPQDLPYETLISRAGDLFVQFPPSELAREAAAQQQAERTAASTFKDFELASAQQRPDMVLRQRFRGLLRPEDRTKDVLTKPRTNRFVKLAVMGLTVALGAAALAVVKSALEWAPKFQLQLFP
# Chain of UniProt Q9BWG4 (Q9BWG4 whole entry, looked up): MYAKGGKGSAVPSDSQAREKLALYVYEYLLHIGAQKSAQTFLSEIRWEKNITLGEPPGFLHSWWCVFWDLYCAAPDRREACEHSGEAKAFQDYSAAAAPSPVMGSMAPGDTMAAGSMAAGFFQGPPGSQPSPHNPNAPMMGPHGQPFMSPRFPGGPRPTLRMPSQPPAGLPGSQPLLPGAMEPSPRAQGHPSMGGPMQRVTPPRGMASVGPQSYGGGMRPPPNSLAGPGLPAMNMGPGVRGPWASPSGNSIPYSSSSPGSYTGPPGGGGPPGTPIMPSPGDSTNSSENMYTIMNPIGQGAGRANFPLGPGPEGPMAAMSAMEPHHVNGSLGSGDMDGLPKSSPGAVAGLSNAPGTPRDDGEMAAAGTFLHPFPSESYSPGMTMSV
# Chain of UniProt Q13242 (Q13242 whole entry, looked up): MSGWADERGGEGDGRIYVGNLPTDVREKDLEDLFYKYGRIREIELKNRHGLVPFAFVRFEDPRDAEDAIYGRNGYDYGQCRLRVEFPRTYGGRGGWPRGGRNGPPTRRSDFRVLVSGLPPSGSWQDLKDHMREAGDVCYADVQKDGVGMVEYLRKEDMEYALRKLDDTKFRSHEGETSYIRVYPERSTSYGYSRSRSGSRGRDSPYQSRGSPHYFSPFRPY
row,Target,log2 fold change
1,SNX2 isoform 2 (UniProt O60749),-0.054
2,SSBP4 (UniProt Q9BWG4),0.122
3,TK1 (UniProt K7ERV3),-0.075
4,TBK1 (UniProt Q9UHD2),0.046
5,SLC8B1 (UniProt Q6J4K2),-0.034
6,TBP (UniProt P20226),-0.076
7,SLC46A1 (UniProt Q96NT5),-0.107
8,SP2 (UniProt Q02086),0.277
9,SPIRE1 (UniProt Q08AE8),-0.023
10,SLC9A6 isoform 3 (UniProt Q92581),0.098
11,TBC1D2 (UniProt Q9BYX2),0.016
12,SPAG9 isoform 4 (UniProt O60271),-0.006
13,TEX30 (UniProt Q5JUR7),-0.02
14,SOX5 (UniProt P35711),0.006
15,SMPD4 isoform 2 (UniProt Q9NXE4),-0.16
16,SRC isoform 2 (UniProt P12931),0.119
17,SMARCA4 (UniProt P51532),0.15
18,TBC1D20 isoform 3 (UniProt Q96BZ9),-0.184
19,SLC35B4 (UniProt Q969S0),0.027
20,SLC38A7 (UniProt Q9NVC3),-0.077
21,SRXN1 (UniProt Q9BYN0),-0.028
22,SRSF9 (UniProt Q13242),0.297
23,THAP9 (UniProt Q9H5L6),0.008
24,TC2N (UniProt Q8N9U0),-0.003
25,SYK (UniProt P43405),0.25

# Compound: COc1cc(Nc2ncc3c(n2)-c2ccc(Cl)cc2C(c2c(F)cccc2OC)=NC3)ccc1C(=O)O [alisertib]
# Assay: as above
# How it was run: as §1
row,Target,log2 fold change
1,SSBP4 (UniProt U3KPY3),0.023
2,SSBP4 (UniProt Q9BWG4),0.018
3,TK1 (UniProt K7ERV3),0.121
4,TBK1 (UniProt Q9UHD2),0.064
5,TBP (UniProt P20226),0.148
6,TCOF1 isoform 6 (UniProt Q13428),-0.263
7,SPIRE1 (UniProt Q08AE8),-0.033
8,TBC1D2 (UniProt Q9BYX2),-0.053
9,SPAG9 isoform 4 (UniProt O60271),0.062
10,TEX30 (UniProt Q5JUR7),0.029
11,SOX5 (UniProt P35711),-0.089
12,SMPD4 isoform 2 (UniProt Q9NXE4),-0.117
13,SRC isoform 2 (UniProt P12931),0.01
14,SMARCA4 (UniProt P51532),-0.086
15,TBC1D20 isoform 3 (UniProt Q96BZ9),-0.089
16,SLC35B4 (UniProt Q969S0),0.032
17,SREBF1 isoform 4 (UniProt P36956),-0.014
18,TAOK2 (UniProt Q9UL54),0.107
19,SLC38A7 (UniProt Q9NVC3),-0.136
20,SRXN1 (UniProt Q9BYN0),0.098
21,SRSF9 (UniProt Q13242),-0.118
22,SSB (UniProt E7ERC4),0.494
23,THAP9 (UniProt Q9H5L6),-0.068
24,TC2N (UniProt Q8N9U0),0.012

# Compound: COc1cc2nc(-c3cc(F)ccc3O)nc(N[C@@H]3CNC[C@H]3C(C)(C)O)c2cc1OC
# Assay: as above
# How it was run: as §1
row,Target,log2 fold change
1,SNX2 isoform 2 (UniProt O60749),0.462
2,SSBP4 (UniProt Q9BWG4),0.076
3,TK1 (UniProt K7ERV3),-0.107
4,TBK1 (UniProt Q9UHD2),0.087
5,SLC8B1 (UniProt Q6J4K2),0.132
6,TBP (UniProt P20226),0.072
7,SLC9A6 isoform 3 (UniProt Q92581),0.055
8,TEX30 (UniProt Q5JUR7),0.07
9,SOX5 (UniProt P35711),-0.055
10,SMPD4 isoform 2 (UniProt Q9NXE4),-0.308
11,SRC isoform 2 (UniProt P12931),0.017
12,SMARCA4 (UniProt P51532),0.273
13,TBC1D20 isoform 3 (UniProt Q96BZ9),0.102
14,TM7SF2 (UniProt O76062),-0.143
15,TAOK2 (UniProt Q9UL54),-0.02
16,SLC38A7 (UniProt Q9NVC3),0.01
17,SRXN1 (UniProt Q9BYN0),-0.036
18,SRSF9 (UniProt Q13242),-0.09
19,SNRK (UniProt Q9NRH2),0.84 (active)
20,SYK (UniProt P43405),0.204
